Measurements as given in PubChem BioAssay (NCI).
The panel holds about 83,000 compounds, 20% with a hit somewhere; the sample as a whole holds those more often.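 96-well plates, one dose, 48 hours. Percent growth reported; active if below 10.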 Calls of active or inactive are those of the source.

Columns and labels:
Experiment in all cases: NCI-60 one-dose screen, 48 h (100 = growth as untreated, 0 = no growth, -100 = all killed)
Conditions in all cases: 10 µM unless noted
[1] = system: DU-145 prostate
[2] = system: K-562 leukemia
[3] = system: MALME-3M melanoma
[4] = system: MDA-MB-231 breast
[5] = system: RXF 393 renal
[6] = system: SF-268 CNS
[7] = system: SF-295 CNS
[8] = system: SF-539 CNS
[9] = system: UACC-257 melanoma
[10] = system: M14 melanoma

Measured: growth

CCOC(=O)c1nc(Nc2ccc(C(C)=O)cc2)sc1C
inactive: [1] 107% | [2] 99.1% | [3] 106% | [4] 104% | [5] 109% | [6] 102% | [7] 92% | [8] 97.2% | [9] 102% | [10] 104%

O=[N+]([O-])c1ccccc1NCSc1ccc(Cl)cc1
inactive: [1] 102% | [2] 93.1% | [3] 87.5% | [4] 90% | [5] 88.9% | [6] 84.2% | [7] 77.4% | [8] 107% | [9] 95.8% | [10] 102%

CCOC(=O)c1c2c(n(-c3ccc(C#N)cc3)c1-c1ccccc1)C=CCC2
inactive: [1] 102% | [2] 70.7% | [3] 103% | [4] 91.6% | [5] 109% | [6] 96.8% | [7] 86.2% | [8] 114% | [9] 102% | [10] 93.5%

CCOC(=O)Nc1ccc(-c2nc(-c3cccc(OC)c3)c(-c3ccnc(Br)c3)[nH]2)cc1
active: [5] -27% | [7] -36.1%
inactive: [1] 51.9% | [2] 11.9% | [3] 40.5% | [4] 41.2% | [6] 51.9% | [8] 21.7% | [9] 56.1% | [10] 36%

C[C@]12CC[C@@H]3c4cc(OC(F)F)c(OS(N)(=O)=O)cc4CC[C@H]3[C@@H]1CC[C@@H]2OS(N)(=O)=O
inactive: [1] 42.1% | [2] 16.8% | [3] 41% | [4] 54% | [5] 42.1% | [6] 49.7% | [7] 27.3% | [8] 26% | [9] 62.2% | [10] 31.1%

COc1ccc(-c2cc(-c3cc(OC)c(OC)c(OC)c3)nc(N3CCOCC3)c2C#N)cc1
inactive: [1] 93.5% | [2] 47.5% | [3] 126% | [4] 75.3% | [5] 52.9% | [6] 83.4% | [7] 69.5% | [8] 76.6% | [9] 74.2% | [10] 90.3%

CC(=O)OC[C@H]1OC(Sc2sc(C(=O)c3ccc(Cl)cc3)c(N)c2-c2nc3ccccc3s2)[C@H](OC(C)=O)[C@@H](OC(C)=O)[C@@H]1OC(C)=O (stereo not given in full)
inactive: [1] 70.7% | [2] 87.7% | [3] 69.4% | [4] 56.2% | [5] 112% | [6] 77.3% | [7] 95.1% | [8] 58.6% | [9] 96.6% | [10] 89.6%

O=C(Nc1ccc(OS(=O)(=O)c2ccc(F)cc2)cc1)c1ccc(Cl)cc1
inactive: [1] 107% | [2] 81.1% | [3] 96.9% | [4] 104% | [5] 109% | [6] 101% | [7] 105% | [8] 108% | [9] 100% | [10] 98%

CN1CCN(c2ccc(-c3ccc4ncc(C#N)c(Nc5ccc(F)c(Cl)c5)c4c3)cc2)CC1
active: [2] 0.404% | [3] -63.5% | [9] -0.414% | [10] -33.5%
inactive: [1] 29.1% | [4] 76.8% | [5] 27.3% | [6] 50.8% | [7] 69.6% | [8] 54.3%

CCOC(=O)C1=C(N)Oc2c(sc3c(C)cccc23)C1c1ccc(F)cc1 (stereo not given)
inactive: [1] 12.1% | [3] 52.7% | [4] 27.8% | [6] 38.2% | [9] 59.2% | [10] 10.6%
active: [2] 4.54% | [5] -7.13% | [7] 0.881% | [8] -1.53%

O=C(O)C(c1ccccc1)N1C(=O)CSC1=S (stereo not given)
inactive: [1] 107% | [2] 103% | [3] 107% | [4] 108% | [5] 108% | [6] 94.4% | [7] 104% | [8] 100% | [9] 101% | [10] 100%

N#Cc1cccc(NC(=O)c2cc(-c3ccc(F)cc3F)ccc2O)c1
inactive: [1] 18.4% | [2] 13.3% | [6] 14.5% | [7] 80.5% | [8] 16.3% | [10] 23.6%
active: [3] -25.1% | [4] -2.77% | [5] 3.07% | [9] -10%

CCc1ccc(Oc2c(-c3ccc(OCc4ccc(Cl)cc4)cc3O)nn(C)c2C(F)(F)F)cc1
active: [2] 2.43% | [3] -27.6% | [4] -55.7% | [5] -43.3% | [7] -11.1% | [8] 2.68% | [9] -18.3% | [10] 1%
inactive: [1] 15% | [6] 12.6%

Cc1c(C(=O)NCCCc2ccccc2)sc2ncc(-c3ccc(Br)cc3)n12
inactive: [1] 104% | [2] 101% | [3] 101% | [4] 99.4% | [5] 109% | [6] 98.9% | [7] 112% | [8] 103% | [9] 109% | [10] 100%

NC1CCN(c2nc(Nc3cccc(C(F)(F)F)c3)c3c(=O)[nH]ccc3n2)CC1
active: [1] 7.32% | [2] -48.7% | [3] -64.1% | [4] -62% | [5] -93.6% | [6] -46.2% | [7] -56.7% | [8] -96.5% | [9] -74.6% | [10] -95.2%

CCCCCCNC(=O)Oc1ccc(/C(=C(\C)c2ccc(Cl)cc2)c2ccc(OCCCN(C)C)cc2)cc1
inactive: [1] 84.9% | [3] 68.6% | [4] 79.2% | [5] 80.1% | [6] 77% | [7] 97.5% | [8] 87.9% | [9] 60% | [10] 76.7%
active: [2] -28.4%

Cc1nc2nc(SCC(=O)O)[nH]c2c(=O)[nH]1
inactive: [1] 113% | [2] 94.9% | [3] 112% | [4] 110% | [5] 109% | [6] 108% | [7] 97.9% | [8] 97.6% | [9] 96.7% | [10] 102%

CCOc1ccc2nc(SCc3nc4n(n3)S(=O)(=O)c3ccccc3N4C)sc2c1
inactive: [1] 25.3% | [2] 34.8% | [3] 10.1% | [4] 10.5% | [6] 25.9% | [9] 24.4%
active: [5] 7.23% | [7] 6.74% | [8] 8.46% | [10] 5.88%

Cc1cc(O)c(C2=NN(c3ccc(S(N)(=O)=O)cc3)C(/C=C/c3ccccc3)C2)cc1Cl (stereo not given)
inactive: [1] 36.4% | [2] 31.2% | [3] 24.6% | [4] 47.7% | [5] 30% | [6] 24.1% | [7] 38.5% | [8] 13.4% | [9] 64.6% | [10] 29.8%

Cc1ccc(C(=O)N/N=C/c2cccc(Oc3ccccc3)c2)cn1
inactive: [1] 88.7% | [2] 23.8% | [3] 64.8% | [4] 65.3% | [5] 71.6% | [6] 79.1% | [7] 41.6% | [8] 72.9% | [9] 72.4% | [10] 50%

c1ccc2cc(C[n+]3ccn(CCCCCCCCCCCCn4cc[n+](Cc5ccc6ccccc6c5)c4)c3)ccc2c1
active: [1] -46.5% | [2] -59% | [3] -76.7% | [4] -74% | [5] -52.2% | [6] -79.5% | [7] -40.3% | [8] -78.6% | [9] -67.5% | [10] -44.9%

COc1ccc(OC)c(/C=C2\Oc3cc(OCCN4CCC(Cc5ccccc5)CC4)ccc3C2=O)c1
inactive: [1] 97.3% | [2] 20.7% | [3] 92.6% | [4] 82.9% | [5] 55.5% | [6] 85.1% | [7] 102% | [8] 87% | [9] 101% | [10] 77.2%

N#C/C(=C\c1ccc(F)cc1)n1nc2cccc(F)c2n1
active: [8] 7.78%
inactive: [1] 37.6% | [2] 13.3% | [3] 52.9% | [4] 49% | [5] 12.8% | [6] 71.4% | [7] 76.1% | [9] 61% | [10] 25.8%

CC([C@H]1CCC2C3CCC4C[C@@H](NC=O)CC[C@]4(C)C3CC[C@@]21C)N(C)C (stereo not given in full)
inactive: [1] 34.1%
active: [2] -39.8% | [3] -57.6% | [4] -13.9% | [5] -51.2% | [6] -70% | [7] -38.8% | [8] -78.4% | [9] -48.3% | [10] -48.8%

CCCCCCCCCCCCCCCCCC1OCC(COC(=O)O[C@]2(CC)C(=O)OCc3c2cc2n(c3=O)Cc3cc4ccccc4nc3-2)O1 (stereo not given in full)
inactive: [1] 76% | [2] 88.4% | [3] 101% | [4] 93.1% | [5] 89.4% | [6] 45.7% | [7] 23.4% | [8] 68.1% | [9] 95.9% | [10] 75.3%

NCCOc1ncccc1/C=C1\C2C=CC=CC2C2C=CC(F)=CC12 (stereo not given)
inactive: [3] 39.2% | [4] 37.4% | [5] 39.9% | [6] 32.3% | [8] 11.1% | [9] 71.7% | [10] 18.8%
active: [1] 6.22% | [2] 8.35% | [7] -2.83%

NCCOc1ncccc1/C=C1\c2ccccc2-c2ccc(C(F)F)cc21
inactive: [1] 13.1% | [2] 16.5% | [3] 61.6% | [4] 35.3% | [5] 61.5% | [6] 54.3% | [7] 53.7% | [8] 49.3% | [9] 102% | [10] 64.5%
